{"source": "PubChem BioAssay (Tox21)", "note": "The source made the active and inactive calls. Calls come from the whole dose curve; as a rule, active = well fitted activation curve with a large enough effect in the repeat runs; inconclusive = weak or mixed curves; inactive = flat fitted curve, though single readings scatter. % is set by controls: 0 for no effect and ±100 for the full control effect."}
{"assay": "A CellTox Green Cytotoxicity Assay to monitor cytotoxicity in HEK293 cells - 0 hour (AID 1224869); note: nearly all actives have a fitted effect of over 50% in size", "conditions": "CellTox Green fluorescence; series mostly up to 76.8 µM; cytotoxicity: at the top concentration", "source_text": "National Center for Advancing Translational Sciences [NCATS]\nNIH Chemical Genomics Center [NCGC]\nU.S. Environmental Protection Agency [EPA]\nNational Institutes of Environmental Health Sciences [NIEHS]\nNational Toxicology Program [NTP]\nCell-based models are critical for drug discovery. Determining the natural cytotoxic effects resulting from test compounds is an essential research activity. A CellTox Green Cytotoxicity Assay to monitor cytotoxicity in real time of continues cell culture during 40 hours of the compound treatment was used to screen Tox21 10K library compounds in Hek293 cells. CellTox Green Cytotoxicity Assay is a nonlytic, homogeneous, biofluorescent method to measure cytotoxicity in cell culture after experimental manipulation. The assay system uses a proprietary asymmetric cyanine dye that is excluded from viable cells but preferentially stains the dead cell's DNA. […] Viable cells produce no appreciable increases in fluorescence. Therefore, the fluorescence signal produced by the binding interaction with dead cell DNA is proportional to cytotoxicity.\nThe mixture of Hek293 cell suspension and reagents were dispensed at 600cells/6 ul/well in 1536-well tissue culture treated black solid bottom plates using a Multidrop dispenser. After the assay plates were incubated at a 37 C/5% CO2 incubator for 5 hours, 23 nL of compounds dissolved in DMSO, positive and negative controls was transferred to the assay plate by a pintool work station. The plates were incubated at 37 C for 40 hours. The fluorescence intensity were measured at 0h, 8h, 16h, 24h, 32h and 40h time points using ViewLux plate reader during compound treatment."}
{"smiles": "Clc1ccc(C(c2ccc(Cl)cc2)C(Cl)Cl)cc1", "Potency": "inactive"}
{"smiles": "CCN1CCC2(CC1)COc1cc3c(cc12)N(C(=O)c1ccc(-c2ccc(-c4nnc(C)o4)cc2C)cc1)CC3", "cytotoxicity": "0.476% (inactive)"}
{"smiles": "CCCCCCCc1ccc(O)cc1", "cytotoxicity": "-12.7% (inactive)"}
{"smiles": "CC(C)=CCN1CC[C@@]2(C)c3cc(O)ccc3C[C@@H]1[C@@H]2C", "cytotoxicity": "-7.56% (inactive)"}
{"smiles": "CCOC(=O)Cc1ccccc1", "cytotoxicity": "0.442% (inactive)"}
{"smiles": "O=S1(=O)OCC2C(CO1)C1(Cl)C(Cl)=C(Cl)C2(Cl)C1(Cl)Cl", "note": "(stereo not given)", "cytotoxicity": "5.42% (inactive)"}
{"smiles": "c1ccc(N=NNc2ccccc2)cc1", "Potency": "inactive"}
{"smiles": "CNC(=O)CSP(=O)(OC)OC", "cytotoxicity": "-4.28% (inactive)"}
{"smiles": "CCCCC(CC)COC(=O)c1ccccc1C(=O)OCC(CC)CCCC", "note": "(stereo not given)", "cytotoxicity": "-3.12% (inactive)"}
{"smiles": "O=C(O)[C@H](O)[C@@H](O)C(=O)O", "cytotoxicity": "0.449% (inactive)"}
{"smiles": "N#CCCl", "cytotoxicity": "0.008% (inactive)"}
{"smiles": "CCC[CH2][Sn]([CH2]CCC)([CH2]CCC)[O][Sn]([CH2]CCC)([CH2]CCC)[CH2]CCC", "cytotoxicity": "2.58% [at 6.97 µM] (inactive)"}
{"smiles": "CCOP(=O)(OCC)Oc1cc(C)nc(C(C)C)n1", "cytotoxicity": "-2.49% (inactive)"}
{"smiles": "BrCC(Br)(Br)Br", "cytotoxicity": "-9.64% (inactive)"}
{"smiles": "NC(=O)C(Cl)Cl", "cytotoxicity": "-3.19% (inactive)"}
{"smiles": "Cc1ccn2nc(S(=O)(=O)Nc3c(F)cccc3F)nc2n1", "cytotoxicity": "2.02% (inactive)"}
{"smiles": "Oc1cc(Cl)c(Cl)c(Cl)c1Cl", "cytotoxicity": "1.03% (inactive)"}
{"smiles": "CCO/N=C(\\CC)C1=C(O)CC(c2c(C)cc(C)cc2C)CC1=O", "note": "(stereo not given)", "cytotoxicity": "2.36% (inactive)"}
{"smiles": "Cc1cccc(Cc2cnc[nH]2)c1C", "cytotoxicity": "-6.02% [at 35.3 µM] (inactive)"}
{"smiles": "ClC1=C(Cl)[C@]2(Cl)[C@@H]3[C@H]4C[C@H]([C@@H]5O[C@H]45)[C@@H]3[C@@]1(Cl)C2(Cl)Cl", "cytotoxicity": "-1.95% (inactive)"}
{"smiles": "O=[N+]([O-])c1ccc(CCl)cc1", "cytotoxicity": "7.47% (inactive)"}
{"smiles": "NC1CCC(CC2CCC(N)CC2)CC1", "note": "(stereo not given)", "cytotoxicity": "-0.121% (inactive)"}
{"smiles": "CSC(=O)c1c(C(F)F)nc(C(F)(F)F)c(C(=O)SC)c1CC(C)C", "cytotoxicity": "-0.925% (inactive)"}
{"smiles": "CC(C)N(C(=O)SC/C(Cl)=C/Cl)C(C)C", "cytotoxicity": "-5.55% (inactive)"}
{"smiles": "Cc1ccc([N+](=O)[O-])[c]2c1[O][Hg]2", "cytotoxicity": "-1.74% [at 35.3 µM] (inactive)"}
{"smiles": "CCCCn1cc[n+](C)c1", "note": "(tested in a mixture with another compound)", "cytotoxicity": "-1.95% (inactive)"}
{"smiles": "C=C(C)C(=O)[O][Sn]([CH2]CCC)([CH2]CCC)[CH2]CCC", "cytotoxicity": "-3.02% (inactive)"}
{"smiles": "Cc1cc(C2CC2)nc(Nc2ccccc2)n1", "cytotoxicity": "-4.2% (inactive)"}
{"smiles": "Cc1c([N+](=O)[O-])cc2c(c1[N+](=O)[O-])C(C)(C)CC2(C)C", "cytotoxicity": "6.3% (inactive)"}
{"smiles": "COC(=O)/C=C(\\C)OP(=O)(OC)OC", "cytotoxicity": "-3.39% (inactive)"}
{"smiles": "CNC(=O)Oc1cc(C)cc(C(C)C)c1", "cytotoxicity": "-2.35% (inactive)"}
{"smiles": "CC[C@H](C)[C@H]1O[C@]2(C=C[C@@H]1C)C[C@@H]1C[C@@H](C/C=C(\\C)[C@@H](O[C@H]3C[C@H](OC)[C@@H](O[C@H]4C[C@H](OC)[C@@H](NC)[C@H](C)O4)[C@H](C)O3)[C@@H](C)/C=C/C=C3\\CO[C@@H]4[C@H](O)C(C)=C[C@@H](C(=O)O1)[C@]34O)O2", "cytotoxicity": "-2.19% (inactive)"}
{"smiles": "Cc1cnc2c(C(=O)O)c(Cl)ccc2c1", "cytotoxicity": "-2.39% (inactive)"}
{"smiles": "CC1(C)C(C=C(Cl)Cl)C1C(=O)OC(C#N)c1ccc(F)c(Oc2ccccc2)c1", "note": "(stereo not given)", "cytotoxicity": "-4.6% (inactive)"}
{"smiles": "CC1CCCC1", "cytotoxicity": "-2.73% (inactive)"}
{"smiles": "O=C1C[C@@H]2OCC=C3CN4CC[C@]56c7ccccc7N1[C@H]5[C@H]2[C@H]3C[C@H]46", "cytotoxicity": "1.36% [at 35.3 µM] (inactive)"}
{"smiles": "ClC1(Cl)C2(Cl)C3(Cl)C4(Cl)C(Cl)(Cl)C5(Cl)C3(Cl)C1(Cl)C5(Cl)C24Cl", "note": "(stereo not given)", "cytotoxicity": "-1.57% (inactive)"}
{"smiles": "C=CCBr", "cytotoxicity": "1.47% (inactive)"}
{"smiles": "CCN(CC)C(=S)S", "Potency": "inactive"}
{"smiles": "CC(=O)[O][Pb]([c]1ccccc1)([c]1ccccc1)[c]1ccccc1", "cytotoxicity": "0.618% (inactive)"}
